Nrf2 inh – Nrf2 qHTS screen for inhibitors. A549 ARE-Fluc reporter, luciferase luminescence, 18-24 h. Potency, µM (doses to about 46 µM), most hits filed as inhibitors. 360,000 tested, 2.1% active; further: nearly all actives have a fitted effect of over 60% in size
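Two sequential reads on A549 ARE_Fluc cells exposed to compound for 18-24 h: a CellTiter-Fluor fluorescence read for viability, then a luciferase luminescence read for Nrf2/ARE activity.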
IL2 activator – qHTS of IL-2 Activators; IL-2 activation reporter assay, cell-based qHTS; stimulated with anti-CD3/CD4/CD28 beads; in transgenic mouse T cells; activation, % (series mostly up to about 46 µM); 360,000 tested, 0.065% active; AID 652025, 2013; in the data active means activation above about 50%; inconclusive means mostly about 30% to 49%
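Screening format: compound pinned onto unstimulated transgenic mouse T cells, 60 min incubation, then anti-CD3/anti-CD4/anti-CD28 bead stimulation for 18 hours at 37 degrees C, followed by EGFP and DsRed detection.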
A549 tox-1 – Nrf2 qHTS screen for inhibitors: counterscreen for cytotoxicity; A549 ARE-Fluc cells, CellTiter-Fluor viability, 18-24 h; Potency, µM (doses to about 46 µM), actives largely listed as inhibitors; 390,000 tested, 0.16% active; AID 504648, 2011
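A549 ARE_Fluc cells in 5% FBS OPTI-MEM were exposed to compounds in concentration-response for 18-24 h at 37 deg C. Viability was read by CellTiter-Fluor fluorescence (Ex 405/Em 525) after 30 min, before the luciferase read.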
Nrf2 ARE act – qHTS of Nrf2 Activators | AREc32 ARE-luciferase reporter (MCF7-derived line), luminescence, 24 h | Potency, µM (highest dose often 46.1 µM), most hits filed as activators | 410,000 tested, 0.31% active; further: nearly all actives have a fitted effect of over 65% in size
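AREc32 cells carrying an ARE-driven firefly luciferase, 1000 cells/well in OPTI-MEM with 5% FBS, dosed after overnight attachment and incubated 24 hr at 37 deg C. Steady-Glo luminescence read after 30 min at RT.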
FLuc enzyme inh – Nrf2 qHTS screen for inhibitors: Purified Fluc Biochemical Counterscreen for Hit Validation | AID 720522, 2013 | shares compounds with Nrf2 inh | 1,400 tested, 4% active | purified firefly luciferase, luminescence inhibition | Potency, µM (doses to about 57.5 µM), actives largely listed as inhibitors; further: nearly all actives have a fitted effect of over 65% in size
Target sequence (P08659 whole entry, looked up): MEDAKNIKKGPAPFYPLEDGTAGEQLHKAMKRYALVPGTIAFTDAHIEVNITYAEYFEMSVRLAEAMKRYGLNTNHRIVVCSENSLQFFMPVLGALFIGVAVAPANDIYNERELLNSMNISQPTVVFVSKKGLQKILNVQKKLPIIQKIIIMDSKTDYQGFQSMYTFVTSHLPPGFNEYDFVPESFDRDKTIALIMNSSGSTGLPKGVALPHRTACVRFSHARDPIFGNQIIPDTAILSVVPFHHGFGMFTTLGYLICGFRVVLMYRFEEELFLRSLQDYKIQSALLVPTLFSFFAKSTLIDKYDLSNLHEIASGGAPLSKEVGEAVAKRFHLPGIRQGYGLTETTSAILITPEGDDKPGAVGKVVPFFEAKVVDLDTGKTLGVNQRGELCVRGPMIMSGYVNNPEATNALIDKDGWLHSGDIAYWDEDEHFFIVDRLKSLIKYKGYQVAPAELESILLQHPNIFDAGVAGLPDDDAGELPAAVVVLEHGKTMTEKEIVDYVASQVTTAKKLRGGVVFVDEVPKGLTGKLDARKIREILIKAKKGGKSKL
A549 tox-2 – Nrf2 qHTS screen for inhibitors: A549 ARE-Fluc Cytotoxicity Counterscreen for Hit Validation; Potency, µM (series often up to 46.1 µM), hits mostly inhibitors; 1,400 tested, 2% active; AID 720523, 2013; shares compounds with Nrf2 inh; A549 ARE-Fluc cells, cytotoxicity counterscreen;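 further: cells exposed to compounds for 18 to 24 hours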
Nrf2 ARE inh – Nrf2 qHTS screen for inhibitors: Nrf2 A549 ARE-Fluc Confirmation Assay for Hit Validation. Potency, µM (top dose mostly 46.1 µM), actives largely listed as inhibitors. 1,400 tested, 74% active. A549 ARE-firefly luciferase reporter, luminescence. shares compounds with Nrf2 inh; further: nearly all actives have a fitted effect of over 65% in size
Each line names hits and unclear results; the compound was inactive in the other large screens (follow-up assays come after a bar, where shown). This is a sample that favours compounds with a hit; in the whole collection about 2.3% have one here. Unless noted, the call rests on the fitted dose curve; in most records, active means well fitted curve in the direction sought with a large enough effect; inconclusive means small, poorly fitted or top-dose-only effect, or another doubt; inactive means no such curve, though single readings can be large; an effect the other way counts as inactive or inconclusive.

CCCCNc1nc2c(c(=O)n(C)c(=O)n2C)n1CCC	none
Cc1c(C(=O)NCc2ccccc2Cl)sc2nc3n(c(=O)c12)CCCCC3	Nrf2 inh 4.6µM (no result: IL2 activator) | FLuc enzyme inh inactive | A549 tox-2 inactive | Nrf2 ARE inh inactive
NC(=O)COC(=O)c1ccccc1Nc1ccc(SC(F)F)cc1	Nrf2 inh inconclusive
COc1ccc(-n2c(SCC(=O)NCc3ccc(F)cc3)nc3c([nH]c4ccccc43)c2=O)cc1	none (no result: Nrf2 inh, IL2 activator)
COc1cc(NC(=O)Cn2c(=O)oc3cc(S(=O)(=O)N4CCCCCC4)ccc32)cc(OC)c1	none (no result: Nrf2 inh, IL2 activator)
CC(C)c1ccc(-c2nnn(CCC(=O)O)n2)cc1	Nrf2 inh 0.326µM | FLuc enzyme inh 10.7µM | A549 tox-2 inactive | Nrf2 ARE inh 0.82µM
CC1(C)CC(N2CCCC2)=CC(=[N+]2CCCC2)C1	Nrf2 inh 2.1µM | FLuc enzyme inh inactive | A549 tox-2 inactive | Nrf2 ARE inh 5.2µM
CC(=O)c1cccc(NC(=O)Cn2cc(C(=O)c3cccc(Cl)c3)c(=O)c3ccc(C)nc32)c1	none (no result: IL2 activator)
CSc1nc2nc3c(cc2c(=O)n1-c1ccccc1C)CCCC3	Nrf2 inh 5.8µM, A549 tox-1 inconclusive | FLuc enzyme inh inactive | A549 tox-2 inactive
Cc1cc2c(s1)c1cnn(Cc3cc(C(F)(F)F)cc(Cl)c3F)c(=O)c1n2C	none (no result: IL2 activator, Nrf2 ARE act)
COc1ccc(-c2nc(CSCC(=O)N3CCN(c4ccc(OC)cc4)CC3)c(C)o2)cc1	Nrf2 inh 4.6µM (no result: IL2 activator) | FLuc enzyme inh inactive | A549 tox-2 inactive | Nrf2 ARE inh 9.2µM
COc1ccc(C(=O)C2CCCN(Cc3cnc(N4CCOCC4)s3)C2)c(OC)c1 (stereo not given)	Nrf2 inh 9.2µM, A549 tox-1 inconclusive | FLuc enzyme inh inactive | A549 tox-2 inactive | Nrf2 ARE inh inactive
Cc1ccc(S(=O)(=O)c2cn(Cc3ccccc3Cl)c3ccc(F)cc3c2=O)cc1	none (no result: IL2 activator)
CCCCCCn1c(NCC)nc2c1c(=O)n(C)c(=O)n2C	Nrf2 inh 3.66µM | FLuc enzyme inh inactive | A549 tox-2 inactive | Nrf2 ARE inh 5.8µM
Nc1nc(Cl)nc2c1ncn2[C@H]1C[C@H](O)[C@@H](CO)O1	Nrf2 inh 0.013µM | FLuc enzyme inh inactive | A549 tox-2 inactive | Nrf2 ARE inh 5.8µM
Cc1cccc(C(=O)Nc2ccnc(-c3cccnc3)n2)c1	Nrf2 inh inconclusive
COc1cccc(Cn2ncc3c4sc(SC)cc4n(C)c3c2=O)c1	Nrf2 inh inconclusive (no result: IL2 activator, Nrf2 ARE act)
COc1cccc(C2C=C(c3ccccc3)Nc3c(C(=O)Nc4ccccc4)cnn32)c1OC (stereo not given)	Nrf2 inh 2.3µM (no result: IL2 activator) | FLuc enzyme inh inactive | A549 tox-2 inactive | Nrf2 ARE inh inconclusive
O=S(=O)(N/N=C1/CC(c2ccccc2)Oc2ccccc21)c1ccc(Br)cc1 (stereo not given)	Nrf2 inh 8.2µM, A549 tox-1 inconclusive | FLuc enzyme inh inconclusive | A549 tox-2 inactive
COCCN1C(=O)Cc2c1nc(N)c1c(N)nc(N3CCN(c4ccc(F)cc4)CC3)c(C#N)c21	none
COc1ccc2c(c1)Cc1sc(NC(=O)c3cccc(Cl)c3)nc1-2	none (no result: Nrf2 inh, IL2 activator)
CN1CCN(c2ccc(NC(=O)c3ccc(Oc4ccccc4)cc3)cc2)CC1	none
COc1ccccc1-[n+]1c(C)cc(/C=C2\Sc3ccccc3N2C)cc1C	Nrf2 inh 4.1µM, A549 tox-1 inconclusive | FLuc enzyme inh 0.54µM | A549 tox-2 inconclusive | Nrf2 ARE inh 0.26µM
COc1ccc2[nH]c3c(N4CC(C)OC(C)C4)ncnc3c2c1 (stereo not given)	none
COc1cccc(NC(=S)NNC(=O)c2ccccc2OC(F)F)c1	Nrf2 inh inconclusive
CC(=O)c1cccc(NS(=O)(=O)c2cc(-c3onc(C)c3C)ccc2C)c1	Nrf2 inh 8.2µM (no result: IL2 activator) | FLuc enzyme inh inactive | A549 tox-2 inactive | Nrf2 ARE inh 5.8µM
COc1ccc(OC)c(-c2nc(C(=O)NCC3CCCO3)cc3c2[nH]c2ccccc23)c1 (stereo not given)	Nrf2 inh inconclusive
O=C1CCc2cc(S(=O)(=O)Nc3ccncc3)ccc2N1	none (no result: IL2 activator, Nrf2 ARE act)
O=C(O)CCn1nnc(-c2cccs2)n1	none
O=C(Nc1ccc(C(=O)N2CCOCC2)cc1)c1cccc(Br)c1	none
Oc1ccc(Nc2ccccc2F)c2cccnc12	Nrf2 inh inconclusive (no result: IL2 activator, Nrf2 ARE act)
CN(c1cccc(NC(=O)CN(c2ccc(C34CC5CC(CC(C5)C3)C4)cc2)S(C)(=O)=O)c1)S(C)(=O)=O	Nrf2 inh 7.3µM, A549 tox-1 inconclusive | FLuc enzyme inh inactive | A549 tox-2 inconclusive | Nrf2 ARE inh 21µM
COc1ccc(OC)c(NC(=O)CSc2ncnc3c2cnn3-c2ccccc2Cl)c1	Nrf2 inh 4.61µM, A549 tox-1 inconclusive | FLuc enzyme inh inactive | A549 tox-2 inactive
CCOC(=O)c1ccc(N2C(=O)c3[nH]nc(-c4ccc(OC)cc4)c3C2c2ccccc2Cl)cc1 (stereo not given)	none (no result: IL2 activator)
Cc1cc(C)cc(NC(=O)c2ccc(CSc3nnc(C)s3)cc2)c1	none
O=C(CSc1ncnc2c1cnn2-c1ccc(F)cc1)NC1CCCC1	Nrf2 inh 5.2µM | FLuc enzyme inh inactive | A549 tox-2 inactive | Nrf2 ARE inh inconclusive
Cc1cccc(C(=O)Nc2ccc3oc(-c4ccncc4)nc3c2)c1	Nrf2 inh 9.2µM (no result: IL2 activator) | FLuc enzyme inh inactive | A549 tox-2 inactive | Nrf2 ARE inh 1.46µM
c1ccc(C[n+]2ccc3ccccc3c2)cc1	Nrf2 inh inconclusive
CCOC(=O)c1cc(C)n(CC2CCC(C(=O)Nc3ccc(Cl)cc3)CC2)c1C (stereo not given)	Nrf2 inh 8.2µM, A549 tox-1 inconclusive (no result: IL2 activator) | FLuc enzyme inh inactive | A549 tox-2 inactive | Nrf2 ARE inh 13µM
COc1ccccc1-c1nnc(NC(=O)c2ccc(S(=O)(=O)N3CCOCC3)cc2)o1	Nrf2 inh inconclusive
COc1cccc(Cn2c(NCc3ccco3)nc3c2c(=O)n(C)c(=O)n3C)c1	Nrf2 inh 8.2µM, A549 tox-1 inconclusive | FLuc enzyme inh inactive | A549 tox-2 inactive | Nrf2 ARE inh 6.51µM
